Measured values reported in PubChem BioAssay (NCI).
Compounds without any hit were thinned out: in the full panel of roughly 83,000, 20% have a hit.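 A percent growth of 40 corresponds to 60% growth inhibition; 0 means no net growth; -100 means all cells died. Active threshold: below 10.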 Values without a mark were called inactive. Activity calls are given as the source filed them.

Key:
Assay in all cases: NCI-60 one-dose screen, 48 h (100 = growth as untreated, 0 = no growth, -100 = all killed)
Conditions in all cases: 10 µM
[1] = system: HT29 colon
[2] = system: SNB-75 CNS
[3] = system: SNB-19 CNS
[4] = system: U251 CNS
[5] = system: PC-3 prostate
[6] = system: SK-MEL-5 melanoma
[7] = system: UACC-62 melanoma
[8] = system: LOX IMVI melanoma
[9] = system: SK-MEL-28 melanoma
[10] = system: SK-MEL-2 melanoma

SMILES	growth [1]	growth [2]	growth [3]	growth [4]	growth [5]	growth [6]	growth [7]	growth [8]	growth [9]	growth [10]
COc1cc(CNCCCCCCN2C(=O)c3cccc4cccc(c34)C2=O)ccc1O	26.9%	67.1%	84.3%	65.9%	51.4%	10.6%	80.5%	36.3%	18.7%	120%
COc1cc(/C=N/NC(=O)c2ccccc2Nc2cccc(C(F)(F)F)c2)cc(OC)c1OC	8.62% (active)	4.15% (active)	61.4%	-32.1% (active)	-35.3% (active)	29.2%	10.3%	11.9%	39.3%	
CN(C)CCN1C(=O)c2cccc3c(-c4ccc5ncn(C6CCCCC6)c5c4)ccc(c23)C1=O	7.45% (active)	40.1%	23.3%	12.6%	22%	21.4%	24.6%	13.8%	47.2%	
COc1ccc(-c2nc3sc(-c4ccccc4)c(-c4ccccc4)n3c2/C=C/C(=O)c2ccccn2)cc1	34.7%	29.1%	97.1%	85.4%	3.71% (active)	70.9%	104%	90.5%	104%	
O=C1/C(=C\c2ccccc2)CN(C(=O)c2ccccc2)C/C1=C\c1ccccc1	-48.5% (active)	49.7%	55.2%	-32.6% (active)	6.58% (active)	-22.8% (active)	-1.94% (active)	-80.3% (active)	-7.74% (active)	
O=C(Nc1ccc(OS(=O)(=O)c2ccccc2)cc1)C12CC3CC(CC(C3)C1)C2	-19.9% (active)	56.4%	71.8%	34.6%	23.6%	32%	57%	40%	75%	
COc1cc(-c2nc(-c3nnc(-c4ccc(F)c(Cl)c4)o3)c3ccccn23)cc(OC)c1OC	15.2%	3.25% (active)	4.53% (active)	31.8%	56.1%	39.7%	33.9%	58.2%	41.4%	
CCOC(=O)c1ccoc1	95.1%	94.4%	97.7%	101%	99.7%	99.6%	101%	99.6%	106%	
O=C1C(=O)c2ccccc2C(O)=C1CCCc1ccc(C2CCCCCC2)cc1	28.5%	49.3%	52.8%	46.1%	20.9%	25.2%	46.6%	16.5%	49.7%	
CCCCCCN1CCN(Cc2ccc(N(CC)CC)cc2)C(=O)C1=O	2.25% (active)	14%	74.4%	17.1%	13.5%	21.4%	45%	45.2%	49.9%	
COc1cc(C(=O)N2CCN(c3ccccc3OC)CC2)c(N)cc1OCCCN1CCN(c2ccccc2OC)CC1	98.2%	104%	104%	96.6%	69%	44.4%	79.4%	78.8%	119%	83.2%
CC(C)(C#N)Nc1ccccc1	99.5%	79.5%	98.9%	95.4%	108%	107%	98.5%	97.8%	111%	
O=c1oc2cc(OS(=O)(=O)c3ccccc3)ccc2c2c1CCCCC2	10%	69.5%	77%	34.4%	29.5%	26%	57.2%	63.8%	73.2%	
O=C(/C=C/c1cc2ccccc2[nH]c1=O)c1ccc2c(c1)OCO2	85.3%	86.7%	88.4%	86.4%	77.5%	96%	90.5%	76.4%	98.6%	
CC1CN(Cc2ccccc2)C(=O)NC1=O (centres undefined)	109%	106%	92%	108%	92.7%	106%	96%	103%	114%	
COc1ccc(-c2nsc3c2NC(=O)CC3c2ccc(F)cc2)cc1 (centres undefined)	4.71% (active)	63.5%	72.5%	33.6%	39.1%	20.5%	51.2%	44.4%	57.5%	-11.7% (active)
O=c1c2ccccc2nc(SCCN2CCCCC2)n1CCc1ccccc1	30.1%	87%	102%	86.7%	89.2%	76.7%	97.8%	81.6%	101%	102%
CCCCOc1ccc(NC(=O)Nc2nnc(C)s2)cc1	99.4%	105%	98.2%	93.2%	92.5%	102%	82.5%	78.9%	106%	105%
CCCCCCCCCCCCC1C/C=C\CCCC(=O)O1 (centres undefined)	107%	102%	110%	109%	112%	109%	108%	113%	126%	
COc1ccc(-c2nn(-c3cccc(NC(=O)c4ccc(Cl)c(Cl)c4)c3)cc2-c2ccncc2)cc1Cl	78.2%	74.8%	87.1%	64%	48.6%	78.8%	83.7%	91.2%	75.3%	
COc1cc(/C=C/C(=O)c2ccc(Cl)cc2)ccc1OS(=O)(=O)c1ccc(C)cc1	28.5%	105%	98.5%	83.7%	76.1%	100%	79.4%	2.55% (active)	106%	108%
CSc1nn(-c2ccccc2)c2ncnc(Oc3ccc(C)cc3)c12	99.3%	75.1%	102%	91.2%	82.5%	94.5%	99.6%	95%	99.5%	
COc1ccc2c(c1)N(CCO)C1=C(C(=O)OC1)C2c1ccccc1 (centres undefined)	1.72% (active)	14.6%	41.1%	20.9%	27.1%	9.35% (active)	20.1%	43.3%	53.7%	
COc1ccc(C2=NN(C(=O)c3ccc(S(C)(=O)=O)cc3)C(c3ccc(OC)c(OC)c3)C2)c(OC)c1 (centres undefined)	103%	94%	99.1%	106%	90.9%	90%	95.2%	103%	112%	
CSc1nn(-c2ccccc2)c2ncnc(Oc3ccccc3)c12	87.3%	70.1%	93.9%	86%	98%	97%	101%	98.4%	111%	80.6%
Cc1ccc(NC(=O)NC2CCCCC2)cc1	101%	107%	102%	99.7%	104%	100%	105%	96.3%	104%	92%
COc1ccc(-c2nn(-c3cccc(NC(=O)c4cc(C(F)(F)F)cc(C(F)(F)F)c4)c3)cc2-c2ccncc2)cc1Cl	61%	60.9%	90.8%	54.7%	40.7%	62.9%	73.6%	80.3%	67.3%	
COc1ccc(CN2CCC(N3CCCC3=O)c3cc(Cl)ccc32)cc1 (centres undefined)	88.8%	103%	99.5%	105%	84.4%	103%	85.2%	103%	116%	
Clc1ccc(Sc2nc(NC3CC3)nc(Sc3ccc(Cl)cc3)n2)cc1	48.8%	92%	105%	80%	46.8%	87.9%	82.2%	91.3%	87.5%	
